# Data from PubChem BioAssay (EPA / NIEHS).
# Records with an inconclusive call do not appear. The source made the active and inactive calls. How the source made its calls: active means hit-call score of the fitted dose curve at least 0.9, where 1 is the maximum; inconclusive means response in the unintended direction; inactive means score below 0.9.
# Experiments:
# [1] = ATG_XTT_Cytotoxicity: Cytotoxicity Assessment in the Attagene TRANS-FACTORIAL HepG2 Assay (AID 2283584);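 on AC50: XTT signal for cell number as viability in transfected HepG2 cells; cells exposed to compound for 24 h before reading; active means loss of viability signal versus DMSO baseline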
# Outline: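 HepG2 cells transiently transfected with GAL4-UAS multiple reporter units, dosed 24 h; cytotoxicity read by XTT as loss of signal versus DMSO baseline.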
# [2] = TOX21_p53_BLA_p2_viability: Viability Assessment in the Tox21 HCT-116 p53 Agonism Beta-lactamase Assay, Phase 2 (AID 2283591);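 further: compound exposure lasted 16 h at 37 °C; actives lower the ATP signal meaning cytotoxicity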
# Outline: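 Cytotoxicity readout: CellTiter-Glo ATP luminescence, 30 min at room temperature, after the beta-lactamase read. Cells were HCT116 exposed 16 h at 37C to compounds pin-transferred at 217-fold dilution from DMSO stocks.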
# [3] = target: Cellular tumor antigen p53 (Homo sapiens) (UniProt P04637); assay: TOX21_p53_BLA_p2_ratio: Tox21 HCT-116 p53 Agonism Beta-lactamase Assay, Ratio, Phase 2 (AID 2283592)
# Outline: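 HCT-116 cells with p53-responsive beta-lactamase reporter, 4000 cells/well, preincubated 5 h, then compound in DMSO (217-fold dilution) for 16 h at 37C. CCF4-AM substrate 2 h at room temperature; 460/530 nm emission ratio fitted upward versus DMSO.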
# [4] = TOX21_p53_BLA_p3_viability: Viability Assessment in the Tox21 HCT-116 p53 Agonism Beta-lactamase Assay, Phase 3 (AID 2283593);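 further: cells exposed to compound for 16 h before reading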
# Outline: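 Cellular ATP was quantified by CellTiter-Glo luminescence, read after 30 min at room temperature. Beforehand, HCT116 cells (4000/well) received compound 5 h post-seeding, 217-fold diluted from DMSO, then incubated 16 h at 37C.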
# [5] = target: Cellular tumor antigen p53 (Homo sapiens) (UniProt P04637); assay: TOX21_p53_BLA_p3_ratio: Tox21 HCT-116 p53 Agonism Beta-lactamase Assay, Ratio, Phase 3 (AID 2283596)
# Outline: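 HCT116 p53-bla cells (4000/well) given compound in DMSO (217-fold dilution) after 5 h, incubated 16 h at 37C. CCF4-AM substrate 2 h at room temperature; 460/530 nm emission ratio, gain fitted against DMSO.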
# [6] = TOX21_p53_BLA_p4_viability: Viability Assessment in the Tox21 HCT-116 p53 Agonism Beta-lactamase Assay, Phase 4 (AID 2283597);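 further: hits lower the luminescence signal meaning cytotoxicity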
# Outline: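 HCT-116 p53-bla cells, 4000/well, dosed after 5 h attachment and incubated 16 h at 37 °C, 5% CO2. Viability from CellTiter-Glo ATP luminescence after 30 min at room temperature, taken after the beta-lactamase read; loss of signal indicates cytotoxicity.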
# [7] = TOX21_p53_BLA_p5_viability: Viability Assessment in the Tox21 HCT-116 p53 Agonism Beta-lactamase Assay, Phase 5 (AID 2283600)
# Outline: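 HCT-116 p53 beta-lactamase reporter cells, 4000/well, were exposed to compound (pin transfer, 217-fold dilution) for 16 hours at 37C. Cellular ATP was read by CellTiter-Glo luminescence after 30 min at room temperature.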
# [8] = target: Cellular tumor antigen p53 (Homo sapiens) (UniProt P04637); assay: TOX21_p53_BLA_p4_ratio: Tox21 HCT-116 p53 Agonism Beta-lactamase Assay, Ratio, Phase 4 (AID 2283601)
# Outline: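 Signal is the blue/green (460nm/530nm) ratio of cleaved versus uncleaved CCF4-AM substrate, read after 2 h substrate loading. Cells were HCT116 carrying the p53-responsive beta-lactamase reporter, dosed 16 h at 37C, 5% CO2; CellTiter-Glo measured in parallel.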
# [9] = target: Cellular tumor antigen p53 (Homo sapiens) (UniProt P04637); assay: TOX21_p53_BLA_p5_ratio: Tox21 HCT-116 p53 Agonism Beta-lactamase Assay, Ratio, Phase 5 (AID 2283599)
# Outline: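 Beta-lactamase reporter ratio (blue 460 nm over green 530 nm, 405 nm excitation) after 2 h CCF4-AM loading, in HCT-116 cells exposed 16 h at 37 C to compounds pinned at 217-fold dilution. Increases relative to DMSO baseline scored.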
# Chain of Cellular tumor antigen p53 (Homo sapiens) (P04637 whole entry, looked up): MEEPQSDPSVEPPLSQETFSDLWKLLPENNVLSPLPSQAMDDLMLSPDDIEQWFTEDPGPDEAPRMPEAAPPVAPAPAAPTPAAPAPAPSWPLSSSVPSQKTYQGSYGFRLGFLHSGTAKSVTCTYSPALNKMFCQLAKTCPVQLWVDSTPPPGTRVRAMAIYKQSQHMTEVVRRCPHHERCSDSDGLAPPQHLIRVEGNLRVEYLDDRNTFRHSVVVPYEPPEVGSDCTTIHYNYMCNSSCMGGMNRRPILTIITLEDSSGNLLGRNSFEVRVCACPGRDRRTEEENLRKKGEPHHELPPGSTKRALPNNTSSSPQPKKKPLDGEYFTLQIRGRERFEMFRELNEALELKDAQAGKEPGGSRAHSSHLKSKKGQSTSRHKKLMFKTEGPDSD
compound,measurement,setting,value
C[C@]12CC[C@H]3[C@@H](CCC4=CC(=O)CC[C@@]43C)[C@@H]1CC[C@@H]2C(=O)CO,outcome,[1],inactive
same,outcome,[2],inactive
same,outcome,[3],inactive
same,outcome,[4],inactive
same,outcome,[5],inactive
same,outcome,[6],inactive
same,outcome,[7],inactive
same,outcome,[8],inactive
O=C(Oc1ccccc1)c1ccc(O)cc1,outcome,[1],inactive
same,outcome,[2],inactive
same,outcome,[3],inactive
same,outcome,[4],inactive
same,outcome,[5],inactive
same,outcome,[7],inactive
same,outcome,[8],inactive
O=C(O)Cc1cccc2ccccc12,outcome,[1],inactive
same,outcome,[2],inactive
same,outcome,[3],inactive
same,outcome,[4],inactive
same,outcome,[5],inactive
same,outcome,[6],inactive
same,outcome,[9],inactive
same,outcome,[7],inactive
same,outcome,[8],inactive
CN(C)C(=N)N=C(N)N,outcome,[1],inactive
same,outcome,[2],inactive
same,outcome,[3],inactive
same,outcome,[4],inactive
same,outcome,[5],inactive
same,outcome,[6],inactive
same,outcome,[9],inactive
same,outcome,[7],inactive
same,outcome,[8],inactive
CC(C)(C)c1cc(CCC(=O)NN)cc(C(C)(C)C)c1O,outcome,[1],inactive
same,outcome,[2],inactive
same,outcome,[3],inactive
same,outcome,[4],inactive
same,outcome,[5],inactive
same,outcome,[6],inactive
same,outcome,[9],inactive
same,outcome,[7],inactive
CC[Si](OC(C)=O)(OC(C)=O)OC(C)=O,outcome,[1],inactive
same,outcome,[2],inactive
same,outcome,[3],inactive
same,outcome,[4],inactive
same,outcome,[5],inactive
same,outcome,[6],inactive
same,outcome,[9],inactive
same,outcome,[7],inactive
CC1(C)[C@@H]2CC[C@@]1(C)[C@H](O)C2,outcome,[1],inactive
same,outcome,[2],inactive
same,outcome,[3],inactive
same,outcome,[4],inactive
same,outcome,[5],inactive
CC(=O)[C@H]1CC[C@H]2[C@@H]3CC=C4C[C@@H](O)CC[C@]4(C)[C@H]3CC[C@]12C,outcome,[1],inactive
same,outcome,[2],inactive
same,outcome,[3],inactive
same,outcome,[4],inactive
same,outcome,[5],inactive
same,outcome,[7],inactive
same,outcome,[8],inactive
CCCc1c(OCCCOc2ccc(OCC(=O)O)cc2)ccc(C(C)=O)c1O,outcome,[1],inactive
same,AC50,[2],57 µM (active)
same,AC50,[3],63.8 µM (active)
same,outcome,[4],inactive
same,outcome,[5],inactive
same,AC50,[6],46.1 µM (active)
same,AC50,[9],66.6 µM (active)
same,AC50,[7],65.8 µM (active)
same,AC50,[8],69.2 µM (active)
CC1(C)CCC(C)(C)c2cc(C(=O)Nc3ccc(C(=O)O)cc3)ccc21,outcome,[1],inactive
same,AC50,[2],28.1 µM (active)
same,AC50,[3],61.2 µM (active)
same,AC50,[4],46.1 µM (active)
same,AC50,[5],72.4 µM (active)
same,AC50,[6],32.5 µM (active)
same,AC50,[9],46.2 µM (active)
same,AC50,[7],39.5 µM (active)
C[Si](O[Si](C)(C)C)O[Si](C)(C)C,outcome,[1],inactive
same,outcome,[2],inactive
same,outcome,[3],inactive
same,outcome,[4],inactive
same,outcome,[5],inactive
same,outcome,[9],inactive
same,outcome,[7],inactive
same,outcome,[8],inactive
NCCNCCN,outcome,[1],inactive
same,outcome,[2],inactive
same,outcome,[3],inactive
same,outcome,[4],inactive
same,outcome,[5],inactive
same,outcome,[6],inactive
same,outcome,[7],inactive
same,outcome,[8],inactive
C#C[C@]1(O)CC[C@H]2[C@@H]3CCC4=Cc5oncc5C[C@]4(C)[C@H]3CC[C@@]21C,AC50,[1],151 µM (active)
same,outcome,[2],inactive
same,outcome,[3],inactive
same,outcome,[4],inactive
same,outcome,[5],inactive
same,outcome,[6],inactive
same,outcome,[9],inactive
same,outcome,[7],inactive
same,outcome,[8],inactive
O=Cc1ccc(F)cc1,outcome,[1],inactive
same,outcome,[2],inactive
same,outcome,[3],inactive
same,outcome,[6],inactive
same,outcome,[7],inactive
same,outcome,[8],inactive
Nc1cc(Cl)c(O)c(Cl)c1,outcome,[1],inactive
same,outcome,[2],inactive
same,outcome,[3],inactive
same,outcome,[5],inactive
same,outcome,[9],inactive
same,outcome,[8],inactive
FC1(F)C(F)(F)C(F)(F)C2(F)C(F)(C1(F)F)C(F)(F)C(F)(F)C1(F)C(F)(F)C(F)(F)C(F)(F)C(F)(F)C12F (centres undefined),outcome,[1],inactive
same,outcome,[2],inactive
same,outcome,[3],inactive
same,outcome,[5],inactive
same,outcome,[9],inactive
same,outcome,[7],inactive
same,outcome,[8],inactive
O=C(O)c1cccc([N+](=O)[O-])c1,outcome,[1],inactive
same,outcome,[2],inactive
same,outcome,[3],inactive
same,outcome,[5],inactive
same,outcome,[7],inactive
CCC(C)CCCC(C)(C)O (centres undefined),outcome,[1],inactive
same,outcome,[2],inactive
same,outcome,[3],inactive
same,outcome,[4],inactive
same,outcome,[8],inactive
CCCCCCCCCCC(CO)CCCCCCCC (centres undefined),outcome,[1],inactive
same,outcome,[2],inactive
same,outcome,[3],inactive
same,outcome,[4],inactive
same,outcome,[6],inactive
same,outcome,[7],inactive
same,outcome,[8],inactive
CCCCO,outcome,[1],inactive
same,outcome,[2],inactive
same,outcome,[3],inactive
same,outcome,[5],inactive
same,outcome,[6],inactive
same,outcome,[9],inactive
same,outcome,[7],inactive
CCCCC(CC)COCCC#N (centres undefined),outcome,[1],inactive
same,outcome,[2],inactive
same,outcome,[3],inactive
same,outcome,[6],inactive
same,outcome,[7],inactive
CC(C)(C#N)c1cc(Cn2cncn2)cc(C(C)(C)C#N)c1,outcome,[1],inactive
same,outcome,[2],inactive
same,outcome,[3],inactive
same,outcome,[5],inactive
same,outcome,[6],inactive
same,outcome,[9],inactive
same,outcome,[7],inactive
same,outcome,[8],inactive
Cc1cc(C2(c3cc(C)c(O)cc3C)OS(=O)(=O)c3ccccc32)c(C)cc1O,outcome,[1],inactive
same,outcome,[2],inactive
same,outcome,[3],inactive
same,outcome,[5],inactive
same,outcome,[7],inactive
CC(C)C1CCC(O)CC1 (centres undefined),outcome,[1],inactive
same,outcome,[2],inactive
same,outcome,[3],inactive
same,outcome,[4],inactive
same,outcome,[6],inactive
same,outcome,[7],inactive
same,outcome,[8],inactive
COC(=O)Cc1cccc2ccccc12,outcome,[1],inactive
same,outcome,[2],inactive
same,outcome,[3],inactive
same,outcome,[5],inactive
same,outcome,[6],inactive
same,outcome,[9],inactive
same,outcome,[7],inactive
same,outcome,[8],inactive
CC1CCC2CC1C2(C)C (centres undefined),outcome,[1],inactive
same,outcome,[2],inactive
same,outcome,[3],inactive
same,outcome,[5],inactive
same,outcome,[9],inactive
same,outcome,[7],inactive
COc1cccc(OC)c1,outcome,[1],inactive
same,outcome,[2],inactive
same,outcome,[3],inactive
same,outcome,[4],inactive
same,outcome,[7],inactive
CCC(=O)OCCC(C)CCC=C(C)C (centres undefined),outcome,[1],inactive
same,outcome,[2],inactive
same,outcome,[3],inactive
same,outcome,[5],inactive
same,outcome,[6],inactive
same,outcome,[9],inactive
same,outcome,[7],inactive
O=[N+]([O-])c1cc(C(F)(F)F)ccc1Cl,outcome,[1],inactive
same,outcome,[2],inactive
same,outcome,[3],inactive
same,outcome,[5],inactive
same,outcome,[6],inactive
same,outcome,[7],inactive
same,outcome,[8],inactive
COCCOCCOCCOCCOCCO,outcome,[1],inactive
same,outcome,[2],inactive
same,outcome,[3],inactive
same,outcome,[5],inactive
same,outcome,[8],inactive
